Experimental data reported in PubChem BioAssay (Tox21).
Several values for one entry are separate records, joined by “and”; a condition that tells them apart may be missing. Equal entries are not always repeated. Records with an inconclusive call do not appear. Where a structure was tested more than once in an assay, its records may differ in their call. Activity calls are given as the source filed them. Calls follow the shape of the full dose curve.

Target: Acetylcholinesterase (Homo sapiens) (UniProt P22303)
Assay: Acetylcholinesterase (AChE) small molecule antagonists: colormetric cell-based qHTS assay (AID 1347395); also: nearly all actives have a fitted effect of over 30% in size
Conditions: SH-SY5Y cells AChE activity, colorimetric (Ellman); series mostly up to 115 µM; activity, negative = inhibition: at the top concentration
Procedure, shortened: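 SH-SY5Y cells, plated overnight at 37 C, were exposed to compounds for 30 min at 37 C and 5% CO2. Acetylthiocholine plus DTNB was then added, and thiocholine from endogenous AChE was quantified colorimetrically after 90 min at 37 C.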
% is scaled to controls: 0 for no effect and ±100 for the full control effect; potency is read from the fitted curve at half-maximal effect.

Chain of Acetylcholinesterase (Homo sapiens) (P22303 whole entry, looked up): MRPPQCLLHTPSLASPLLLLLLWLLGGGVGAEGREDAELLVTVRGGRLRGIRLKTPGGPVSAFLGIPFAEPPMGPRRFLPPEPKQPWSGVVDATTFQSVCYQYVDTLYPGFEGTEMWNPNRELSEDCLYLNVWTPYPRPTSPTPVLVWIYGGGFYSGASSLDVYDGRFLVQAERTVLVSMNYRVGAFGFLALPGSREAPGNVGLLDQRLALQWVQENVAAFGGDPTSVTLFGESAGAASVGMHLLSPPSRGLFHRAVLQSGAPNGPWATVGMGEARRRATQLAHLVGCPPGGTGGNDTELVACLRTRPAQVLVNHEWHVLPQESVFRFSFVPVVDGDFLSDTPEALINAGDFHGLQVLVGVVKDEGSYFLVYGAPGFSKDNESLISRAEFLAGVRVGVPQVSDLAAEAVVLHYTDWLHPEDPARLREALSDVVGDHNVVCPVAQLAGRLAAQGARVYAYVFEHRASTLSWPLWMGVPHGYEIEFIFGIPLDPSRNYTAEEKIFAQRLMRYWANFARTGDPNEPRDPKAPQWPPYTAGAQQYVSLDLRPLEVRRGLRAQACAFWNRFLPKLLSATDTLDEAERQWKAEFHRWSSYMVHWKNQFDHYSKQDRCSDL

Row | SMILES | activity, negative = inhibition | Potency
1 | c1ccc(CCc2ccccc2)cc1 | -3.16% (inactive) | –
2 | CCCCCCCCCCCCc1ccccc1O | – | inactive
3 | C=CCCC(=O)/C=C/C1C(C)=CCCC1(C)C (stereo not given) | -0.0852% (inactive) | –
4 | CCC(C)(C)C(=O)O[C@H]1C[C@@H](C)C=C2C=C[C@H](C)[C@H](CC[C@@H]3C[C@@H](O)CC(=O)O3)[C@H]21 | – | inactive
5 | O=S(=O)(O)c1ccc(O)c2ncccc12 | 1.88% (inactive) | –
6 | O=C(O)COC(=O)Cc1ccccc1Nc1c(Cl)cccc1Cl | -4.04% [at 52.9 µM] (inactive) | –
7 | CC1=C(Br)C(=O)C(Br)=C/C1=C(/c1ccccc1S(=O)(=O)O)c1cc(Br)c(O)c(Br)c1C | 2.46% [at 52.9 µM] (inactive) | –
8 | CCO[Si](CCCN)(OCC)OCC | – | inactive
9 | CCC1COC(=O)O1 (stereo not given) | -4.23% (inactive) | –
10 | CC(C)c1ccc(S(=O)(=O)O)cc1 | – | inactive
11 | NC[C@H]1O[C@H](O[C@H]2[C@H](O[C@@H]3O[C@H](CO)[C@@H](O)[C@H]3O)C(O)[C@H](N)C[C@@H]2N)[C@H](N)[C@@H](O)[C@@H]1O (stereo not given in full) | -1.41% [at 10.5 µM] (inactive) | –
12 | NCC(=O)CCC(=O)O | -0.912% [at 52.9 µM] (inactive) | –
13 | Cn1sccc1=O | – | inactive and 71 µM (active)
14 | CNS(=O)(=O)CCc1ccc2[nH]cc(C3CCN(C)CC3)c2c1 | -2.46% [at 52.9 µM] (inactive) | –
15 | CCn1c2ccccc2c2cc([N+](=O)[O-])ccc21 | -1.26% (inactive) | –
16 | C[C@@H](Oc1ccc(CNC(=O)c2cccnc2Oc2ccc3c(c2)OCO3)c(F)c1)C(=O)O | 0.0889% (inactive) | –
17 | CC(C)(c1ccc(O)cc1)c1ccc(O)cc1 | – | inactive
18 | CCC(C)c1nccnc1OC (stereo not given) | 8.3% (inactive) | –
19 | CC(=O)NCc1c(I)c(NC(C)=O)c(I)c(C(=O)O)c1I | 4.24% [at 52.9 µM] (inactive) | –
20 | CCCCOc1cc(C(=O)NCCN(CC)CC)c2ccccc2n1 | 0.793% [at 52.9 µM] (inactive) | –

Row | SMILES | activity, negative = inhibition | Potency
21 | CN1C(=O)CC[C@H]1c1cccnc1 | – | inactive
22 | CCCCC(CC)COC(=O)c1ccccc1C(=O)O (stereo not given) | 3.19% (inactive) | –
23 | CC[C@]12CCCN3CCc4c(n(c5ccccc45)C(=O)C1)[C@@H]32 | -10.1% [at 52.9 µM] (inactive) | –
24 | SCCOCCOCCS | -2.84% (inactive) | –
25 | CN(c1nccc(=O)[nH]1)C1CCN(c2nc3ccccc3n2Cc2ccc(F)cc2)CC1 | -4.01% [at 52.9 µM] (inactive) | –
26 | CC[C@]1(O)C[C@H]2CN(CCc3c([nH]c4ccccc34)[C@@](C(=O)OC)(c3cc4c(cc3OC)N(C=O)[C@H]3[C@@](O)(C(=O)OC)[C@H](OC(C)=O)[C@]5(CC)C=CCN6CC[C@]43[C@@H]65)C2)C1 | 0.925% [at 52.9 µM] (inactive) | –
27 | NNC(=O)CP(=O)(c1ccccc1)c1ccccc1 | 1.19% [at 52.9 µM] (inactive) | –
28 | O=C(O)CONC(=O)c1ccccc1 | 2.84% (inactive) | –
29 | C=CC(C)(CCC=C(C)C)OC(=O)/C=C/c1ccccc1 (stereo not given) | -0.301% (inactive) | –
30 | Nc1nc2c(ncn2COC(CO)CO)c(=O)[nH]1 | -0.449% [at 52.9 µM] (inactive) | –
31 | CC(CO)(CO)C(=O)O | -0.375% (inactive) | –
32 | C[C@]12CCC(=O)C=C1CC[C@@H]1[C@@H]2[C@@H](O)C[C@@]2(C)[C@H]1CC[C@]2(O)C(=O)CO | – | inactive
33 | Cc1nnc(NS(=O)(=O)c2ccc(N)cc2)s1 | – | inactive
34 | Cc1cc(C)c(C(=O)O)c(C)c1 | -4.35% (inactive) | –
35 | CC1(C)CC(=O)CC(C)(C)N1 | 1.21% (inactive) | –
36 | Nc1ccc(O)c(N)c1 | – | inactive
37 | Cc1cc2cc3c(C)cc(=O)oc3c(C)c2o1 | -2.9% [at 52.9 µM] (inactive) | –
38 | CCOC(=O)COc1ccc2c(C)c(CCN(CC)CC)c(=O)oc2c1Cl | – | 13.8 µM (active)
39 | CCCCOC(=O)C(C)OC(=O)CCC (stereo not given) | -0.841% (inactive) | –
40 | CCCC(C)C(=O)OCC (stereo not given) | 0.606% (inactive) | –

Target: Acetylcholinesterase (Homo sapiens) (UniProt P22303)
Assay: Acetylcholinesterase (AChE) small molecule antagonists: fluorescence cell-based qHTS assay (AID 1347398); also: nearly all actives have a fitted effect of over 50% in size
Conditions: SH-SY5Y cells; Potency: AChE activity; outcome: AChE activity; series mostly up to 115 µM; activity change, negative = inhibition: at the top concentration
Procedure, shortened: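 Using neuroblastoma SH-SY5Y cells as the enzyme source, test chemicals are preincubated 30 min at 37 C; AChE-driven acetylthiocholine cleavage is then quantified by thiocholine-dependent Thiolite Green fluorescence after 40 min at room temperature.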

Row | SMILES | activity change, negative = inhibition | Potency
41 | c1ccc(CCc2ccccc2)cc1 | 4.12% (inactive) | –
42 | CCCCCCCCCCCCc1ccccc1O | – | inactive
43 | C=CCCC(=O)/C=C/C1C(C)=CCCC1(C)C (stereo not given) | -2.04% (inactive) | –
44 | CCC(C)(C)C(=O)O[C@H]1C[C@@H](C)C=C2C=C[C@H](C)[C@H](CC[C@@H]3C[C@@H](O)CC(=O)O3)[C@H]21 | – | inactive
45 | O=S(=O)(O)c1ccc(O)c2ncccc12 | 8.76% (inactive) | –
46 | O=C(O)COC(=O)Cc1ccccc1Nc1c(Cl)cccc1Cl | 2.52% [at 53.7 µM] (inactive) | –
47 | CC1=C(Br)C(=O)C(Br)=C/C1=C(/c1ccccc1S(=O)(=O)O)c1cc(Br)c(O)c(Br)c1C | -6.84% [at 53.7 µM] (inactive) | –
48 | CCO[Si](CCCN)(OCC)OCC | – | inactive
49 | CCC1COC(=O)O1 (stereo not given) | 0.0809% (inactive) | –
50 | CC(C)c1ccc(S(=O)(=O)O)cc1 | – | inactive
51 | NC[C@H]1O[C@H](O[C@H]2[C@H](O[C@@H]3O[C@H](CO)[C@@H](O)[C@H]3O)C(O)[C@H](N)C[C@@H]2N)[C@H](N)[C@@H](O)[C@@H]1O (stereo not given in full) | 8.04% [at 10.5 µM] (inactive) | –
52 | NCC(=O)CCC(=O)O | 0.482% [at 53.7 µM] (inactive) | –
53 | Cn1sccc1=O | – | inactive
54 | CNS(=O)(=O)CCc1ccc2[nH]cc(C3CCN(C)CC3)c2c1 | 1.25% [at 53.7 µM] (inactive) | –
55 | CCn1c2ccccc2c2cc([N+](=O)[O-])ccc21 | -11.6% (inactive) | –
56 | C[C@@H](Oc1ccc(CNC(=O)c2cccnc2Oc2ccc3c(c2)OCO3)c(F)c1)C(=O)O | -0.234% (inactive) | –
57 | CC(C)(c1ccc(O)cc1)c1ccc(O)cc1 | -5% (inactive) | –
58 | CCC(C)c1nccnc1OC (stereo not given) | 5.73% (inactive) | –
59 | CC(=O)NCc1c(I)c(NC(C)=O)c(I)c(C(=O)O)c1I | 7.49% [at 53.7 µM] (inactive) | –
60 | CCCCOc1cc(C(=O)NCCN(CC)CC)c2ccccc2n1 | -16.2% [at 53.7 µM] (inactive) | –

Row | SMILES | activity change, negative = inhibition | Potency
61 | CN1C(=O)CC[C@H]1c1cccnc1 | – | inactive
62 | CCCCC(CC)COC(=O)c1ccccc1C(=O)O (stereo not given) | -8.61% (inactive) | –
63 | CC[C@]12CCCN3CCc4c(n(c5ccccc45)C(=O)C1)[C@@H]32 | -14.2% [at 53.7 µM] (inactive) | –
64 | SCCOCCOCCS | 1.35% (inactive) | –
65 | CN(c1nccc(=O)[nH]1)C1CCN(c2nc3ccccc3n2Cc2ccc(F)cc2)CC1 | -4.19% [at 53.7 µM] (inactive) | –
66 | CC[C@]1(O)C[C@H]2CN(CCc3c([nH]c4ccccc34)[C@@](C(=O)OC)(c3cc4c(cc3OC)N(C=O)[C@H]3[C@@](O)(C(=O)OC)[C@H](OC(C)=O)[C@]5(CC)C=CCN6CC[C@]43[C@@H]65)C2)C1 | 2.14% [at 53.7 µM] (inactive) | –
67 | NNC(=O)CP(=O)(c1ccccc1)c1ccccc1 | 2.41% [at 53.7 µM] (inactive) | –
68 | O=C(O)CONC(=O)c1ccccc1 | 0.182% (inactive) | –
69 | C=CC(C)(CCC=C(C)C)OC(=O)/C=C/c1ccccc1 (stereo not given) | -13.9% (inactive) | –
70 | Nc1nc2c(ncn2COC(CO)CO)c(=O)[nH]1 | 3.4% [at 53.7 µM] (inactive) | –
71 | CC(CO)(CO)C(=O)O | -10.7% (inactive) | –
72 | C[C@]12CCC(=O)C=C1CC[C@@H]1[C@@H]2[C@@H](O)C[C@@]2(C)[C@H]1CC[C@]2(O)C(=O)CO | – | inactive
73 | Cc1nnc(NS(=O)(=O)c2ccc(N)cc2)s1 | – | inactive
74 | Cc1cc(C)c(C(=O)O)c(C)c1 | -0.863% (inactive) | –
75 | CC1(C)CC(=O)CC(C)(C)N1 | 1.5% (inactive) | –
76 | Nc1ccc(O)c(N)c1 | – | inactive
77 | Cc1cc2cc3c(C)cc(=O)oc3c(C)c2o1 | 1.89% [at 53.7 µM] (inactive) | –
78 | CCOC(=O)COc1ccc2c(C)c(CCN(CC)CC)c(=O)oc2c1Cl | – | 6.92 µM (active)
79 | CCCCOC(=O)C(C)OC(=O)CCC (stereo not given) | -0.098% (inactive) | –
80 | CCCC(C)C(=O)OCC (stereo not given) | -0.646% (inactive) | –
